High-throughput results from PubChem BioAssay.
An excerpt weighted towards active compounds, which were near 7.5% of everything screened.
ELG1 genotox: inducers of genotoxicity in HEK293T ELG1-luciferase cells. HEK293T ELG1-luciferase reporter, luminescence, 16 h. Potency, µM (highest dose often 46 µM), for the others: top-dose activity change, positive = activation, most hits filed as activators. actives 1.3% (n = 330,000). AID 504466; note: % of control where 0% means no effect; nearly all actives have a fitted effect of over 60% in size
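HEK293T cells expressing luciferase-tagged ELG1 were exposed to compound or DMSO vehicle for 16 hr at 37 °C and 5% CO2. Luciferase activity was then measured with ONE-Glo after 30 min at room temperature.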
FLuc modulator: firefly luciferase modulation, counter-screen for miR-21 project; P08659; purified FLuc, Km substrates, luminescence inhibition; Potency, µM (top dose mostly 57.5 µM), for the others: at the top dose activity change, negative = inhibition, actives largely listed as inhibitors; actives 6.9% (n = 360,000);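 note: plate controls were vehicle for no effect and reference inhibitor for full effect; nearly all actives have a fitted effect of over 55% in size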
Target sequence (P08659 whole entry, looked up): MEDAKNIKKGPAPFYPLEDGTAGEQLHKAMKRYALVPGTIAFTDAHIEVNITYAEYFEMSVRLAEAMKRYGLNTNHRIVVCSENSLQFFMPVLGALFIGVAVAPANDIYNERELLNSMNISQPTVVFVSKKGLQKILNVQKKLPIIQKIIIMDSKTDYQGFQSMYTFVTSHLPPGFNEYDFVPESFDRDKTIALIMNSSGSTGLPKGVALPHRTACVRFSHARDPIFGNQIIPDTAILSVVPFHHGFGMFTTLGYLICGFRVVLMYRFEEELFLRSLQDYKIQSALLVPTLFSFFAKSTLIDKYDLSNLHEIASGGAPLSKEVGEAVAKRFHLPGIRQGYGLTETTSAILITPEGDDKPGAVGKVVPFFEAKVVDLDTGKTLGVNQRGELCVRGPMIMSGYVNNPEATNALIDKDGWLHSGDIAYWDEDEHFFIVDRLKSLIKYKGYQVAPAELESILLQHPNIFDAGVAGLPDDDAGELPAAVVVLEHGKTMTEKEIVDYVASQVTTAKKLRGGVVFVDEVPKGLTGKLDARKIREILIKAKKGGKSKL
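Purified P. pyralis luciferase (10nM final) with 10uM D-luciferin and 10uM ATP (Km levels) in 50mM Tris acetate pH 7.5, 10mM Mg acetate, 0.01% Tween-20, 0.05% BSA; qHTS 6-point titration, ~60 µM downward; luminescence read.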
Rab9 promoter act: activates the Rab9 promoter; Huh7 Rab9 promoter-luciferase reporter, luminescence, 24 h; Potency, µM (highest dose often 9.22 µM), without a hit: at the top dose activation, negative = inhibition, most hits filed as activators; actives 2.8% (n = 320,000); note: % of control where 0% means no effect; nearly all actives have a fitted effect of over 60% in size
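Huh7 cells stably carrying Rab9 promoter–luciferase reporter, plated 1500 cells/well, compound added after 2 h and incubated 24 h at 37 °C; luciferase luminescence then read after 10 min with detection reagent.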
SMN2 splice enh: enhancers of SMN2 splice variant expression; HEK293 SMN2-luciferase splicing reporter, luminescence, 30-36 h; Potency, µM (top dose mostly 46.1 µM), for the others: at the top dose activity change, positive = activation, hits mostly activators; actives 2.8% (n = 210,000); AID 1458; note: % of control where 0% means no effect; nearly all actives have a fitted effect of over 55% in size
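HEK293 cells carry an SMN2 minigene-luciferase reporter in which exon 7 inclusion puts luciferase in frame. Cells were seeded at 2000 cells/well, attached for 10-12 hours, then exposed to compounds for 30-36 hours at 37C before ONE-Glo luminescence.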
NPC1 prom act: activates the NPC1 promoter; Huh7 NPC1 promoter luciferase reporter, 24 h; Potency, µM (highest dose often 9.22 µM), for inactives: at the highest dose activation, usual class: activators; actives 2.4% (n = 320,000); AID 485313; note: % of control where 0% means no effect; nearly all actives have a fitted effect of over 60% in size
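NPC1 promoter–luciferase Huh7 cells; 24 h compound; luminescence.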
Active calls of the source: *. Calls come from the whole dose curve; as a rule, active = well fitted curve in the direction sought with a large enough effect; inconclusive = small, poorly fitted or top-dose-only effect, or another doubt; inactive = no such curve, though single readings can be large; an effect the other way counts as inactive or inconclusive. Potency is the fitted concentration of half-maximal effect.

Screening COc1ccc(NC(=O)c2cc(C)n(Cc3cccs3)c2C)cc1 returned ELG1 genotox inconclusive, FLuc modulator 0.849µM*, Rab9 promoter act 0.316µM* and NPC1 prom act 0.562µM*.
For CCOC(=O)c1ccc(N2C=C(C(=O)OC)C(c3ccc(OC)c(O)c3)C(C(=O)OC)=C2)cc1 the results were ELG1 genotox 5.3%, FLuc modulator 16.9µM*, Rab9 promoter act 0.7% and NPC1 prom act 0.8%.
For Cc1ccc2c(c1)c1c(c(=O)n(-c3ccccc3)c(=O)n1CC(=O)N1CCCC1)n2C the results were FLuc modulator 6.5%.
For COc1ccc(-c2cc(C(=O)NCc3cccs3)no2)cc1 the results were ELG1 genotox inconclusive, FLuc modulator inconclusive, Rab9 promoter act 4.47µM* and NPC1 prom act 2.51µM*.
Screening COc1cccc(C(=O)N(Cc2sccc2C)C2CCS(=O)(=O)C2)c1 (stereo not given) returned FLuc modulator 2.6% and SMN2 splice enh 10.8%.
Screening CCOC(=O)c1cc(-c2ccccc2)n(-c2cccc(C(=O)NC(C)CC)c2)c1C (stereo not given) returned FLuc modulator -1.6%.
For CCc1ccc(OCC2c3cc(OC)c(OC)cc3CCN2C(=O)COc2ccccc2)cc1 (stereo not given) the results were FLuc modulator -1.7%.
`COc1ccc(CNC(=O)c2sc3nc4c(c(C(F)(F)F)c3c2N)CCC4)cc1OC` gave ELG1 genotox 4.3%, FLuc modulator 21.3µM*, Rab9 promoter act -5.1%, SMN2 splice enh -76.4% and NPC1 prom act -0.4%.
Screening CS(=O)(=O)c1cccc(C(=O)OCC(=O)c2ccc3c(c2)OCCO3)c1 returned ELG1 genotox 4.3%, FLuc modulator 1.69µM*, Rab9 promoter act 10.4% and NPC1 prom act -0.3%.
Screening COc1ncnc2c1oc1ccccc12 returned ELG1 genotox inconclusive, FLuc modulator 12µM*, Rab9 promoter act -3.6% and NPC1 prom act -1.7%.
`C/C(=N\Nc1nncc2ccccc12)c1cccc(OC(F)F)c1` gave ELG1 genotox 2.91µM*, FLuc modulator 1.07µM*, Rab9 promoter act 1.12µM* and NPC1 prom act 1µM*.
`CN1C(=O)C2(c3ccccc31)c1c(oc3ccccc3c1=O)C(=O)N2CCCO` (stereo not given) gave ELG1 genotox -1.4%, FLuc modulator -1.3%, Rab9 promoter act 1.8% and NPC1 prom act -0.6%.
CC1(C)CC(=O)c2sc(N3CCCCC3)nc2C1 was read as ELG1 genotox inconclusive, FLuc modulator inconclusive, Rab9 promoter act inconclusive, SMN2 splice enh -8.1% and NPC1 prom act inconclusive.
`COc1ccc(N(CC(=O)NCC2CCCO2)C(=O)CCC(=O)Nc2cc(C)on2)cc1OC` (stereo not given) gave ELG1 genotox -1.2%, FLuc modulator 1.0%, Rab9 promoter act -3.1% and NPC1 prom act -4.3%.
For COC(=O)Cc1csc(Nc2ccccc2Cl)n1 the results were ELG1 genotox inconclusive, FLuc modulator 19µM*, Rab9 promoter act 3.55µM*, SMN2 splice enh inconclusive and NPC1 prom act inconclusive.
`COc1ccc(-c2cc(C(=O)NCCN3CCOCC3)c3ccccc3n2)cc1` gave ELG1 genotox -1.0%, FLuc modulator 16.9µM*, Rab9 promoter act 1.1%, SMN2 splice enh -5.9% and NPC1 prom act -0.2%.
For O=C1CCN(S(=O)(=O)c2cccs2)c2ccc(C(F)(F)F)cc2N1 the results were ELG1 genotox -0.7%, FLuc modulator -1.9%, Rab9 promoter act -3.7%, SMN2 splice enh 20.1% and NPC1 prom act 0.3%.
`O=C(COC(=O)C12CC3CC(CC(O)(C3)C1)C2)Nc1ccc(Cl)cc1F` gave ELG1 genotox inconclusive, FLuc modulator 7.57µM*, Rab9 promoter act 1.26µM* and NPC1 prom act inconclusive.
For Cc1snc(SCC(=O)c2ccc(Cl)cc2)c1C#N the results were ELG1 genotox 10.3%, FLuc modulator inconclusive, Rab9 promoter act inconclusive, SMN2 splice enh -3.4% and NPC1 prom act inconclusive.
For CC1CCC(NC(=O)C(=O)Nc2ccc3c(c2)OCO3)CC1 (stereo not given) the results were ELG1 genotox 4.11µM*, FLuc modulator 7.57µM*, Rab9 promoter act 0.708µM* and NPC1 prom act 2µM*.
Screening COc1ccc(NC(=O)Cn2c(=O)oc3cc(S(=O)(=O)N4CCCCC4C)ccc32)cc1 (stereo not given) returned FLuc modulator -17.0%.
For COCCN(CC(=O)Nc1cccc(S(=O)(=O)N2CCCC2)c1)Cc1nc2ccccc2c(=O)[nH]1 the results were ELG1 genotox -3.2%, FLuc modulator 2.9%, Rab9 promoter act -0.9% and NPC1 prom act -2.2%.
COc1cccc(C(=O)N(Cc2cccnc2)c2nc3c(OC)ccc(C)c3s2)c1OC was read as FLuc modulator -2.4%.
For Cc1ccc(C(=O)NCCc2c[nH]c3ccccc23)s1 the results were ELG1 genotox inconclusive, FLuc modulator 12µM*, Rab9 promoter act 3.16µM* and NPC1 prom act 3.55µM*.
`O=C(O)c1ccc(N2CCCCC2)cc1O` gave ELG1 genotox 5.9%, FLuc modulator 15.1µM*, Rab9 promoter act 1.1% and NPC1 prom act 16.4%.
For Fc1ccc(-c2cc3nc4c(c(N5CCOCC5)n3n2)CCCC4)cc1 the results were ELG1 genotox -2.5%, FLuc modulator 21.3µM*, Rab9 promoter act -2.1%, SMN2 splice enh -15.7% and NPC1 prom act -1.6%.
`CC1CCC/C(=C\Nc2ccc3c(c2)OCO3)C1=O` (stereo not given) gave ELG1 genotox 10.3µM*, FLuc modulator 8.49µM*, Rab9 promoter act inconclusive, SMN2 splice enh inconclusive and NPC1 prom act inconclusive.
`COc1ccc(/C=N/Nc2cc(N(C)C)nc(N(C)C)n2)cc1` gave ELG1 genotox -8.1%, FLuc modulator 15.1µM*, Rab9 promoter act -4.1%, SMN2 splice enh -8.7% and NPC1 prom act 2.7%.
`CC(C)C(NC(N)=O)C(=O)NC1CCCCC1` (stereo not given) gave ELG1 genotox 0.1%, FLuc modulator -1.1%, Rab9 promoter act -2.2%, SMN2 splice enh 5.2% and NPC1 prom act -3.1%.
Screening O=C(N/N=C/c1ccc(Sc2ccccn2)o1)c1cc2ccccc2cc1O returned ELG1 genotox 12.7%, FLuc modulator 15.1µM*, Rab9 promoter act -0.4%, SMN2 splice enh inconclusive and NPC1 prom act -2.8%.
Cc1cc2cc(NC(=O)c3ccco3)ccc2[nH]1 was read as ELG1 genotox 14.2%, FLuc modulator 15.1µM*, Rab9 promoter act inconclusive, SMN2 splice enh 27.5% and NPC1 prom act inconclusive.
`CCOC(=O)Cc1nnc(NC(=O)c2ccccc2OC)s1` gave ELG1 genotox 12.7%, FLuc modulator 16.9µM*, Rab9 promoter act -32.6%, SMN2 splice enh -7.8% and NPC1 prom act 6.7%.
For Cc1ccc(NC(=O)c2cc3ccccn3n2)cc1F the results were FLuc modulator 2.39µM*.
